SMILES strings stand for the structures. The panel holds about 83,000 compounds, 20% with a hit somewhere; the sample as a whole holds those more often.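 The test compound was applied at a single concentration to cells in 96-well plates for 48 hours, and percent growth was recorded.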 A number with no mark means an inactive call. The source made the active and inactive calls. Rule for the calls: active = growth percent below 10; inactive = the rest.

For twelve molecules, growth results are on record in PubChem BioAssay (NCI).

Experiment in all cases: NCI-60 one-dose screen, 48 h (100 = growth as untreated, 0 = no growth, -100 = all killed)
Holding throughout (conditions): 10 µM unless noted

In experiment [1] the test system is SR leukemia.
The test system of experiment [2] is RPMI-8226 leukemia.
The test system of experiment [3] is OVCAR-8 ovarian.
Experiment [4] concerns OVCAR-4 ovarian.
The subject of experiment [5] is SK-OV-3 ovarian.
In experiment [6] the test system is IGROV1 ovarian.
The subject of experiment [7] is OVCAR-3 ovarian.
Experiment [8] relates to HS 578T breast.
In experiment [9] the test system is NCI/ADR-RES ovarian.
Experiment [10] concerns OVCAR-5 ovarian.

As for `COC(=O)c1c2c(c(C)[n+]([O-])c1C)C(=O)C=C(NCc1ccc(Br)cc1)C2=O`, the growth in experiment [1] was 1.3% (active); in [2], -28.3% (active); in experiment [3] it was 1.05% (active); in experiment [4], -92.8% (active); in [5], -10.7% (active); in [6], -53.4% (active). In addition, the figures for the growth in [7], in [8] and in experiment [9] were -73.4% (active), -7.62% (active) and -8.51% (active), respectively.

For the molecule `Cc1cc(Cl)ccc1Nc1nc(C(F)(F)F)ccc1C(=O)N/N=C/c1ccc([N+](=O)[O-])cc1`, the growth is -1.84% (active) in experiment [1]; -72.6% (active) in experiment [2]; 9.08% (active) in [3]; -11.6% (active) in [4]; -14.9% (active) in experiment [5]; -35.1% (active) in experiment [6]. Moreover, the growth in experiment [7] was -18.1% (active); in [8] it was 97.3%; in [9] it was -32.8% (active).

`CCOC(=O)C(=Cc1cccc(Br)c1)C(=O)OCC`: the growth in [1] is 3.67% (active); in [2], 12.9%; in experiment [3] it was 29.5%; in [4] it was 48.2%; in experiment [5] it was 86.2%; in experiment [6], 47.8%. The figures for the growth in [7], in experiment [8] and in experiment [9] were 15.6%, 25.6% and 11.7%, respectively.

As to `CCOC(=O)C1=NN(c2ccccc2)C(=O)/C1=C\N1C(=O)CC(=O)NC1=S`, the growth was 92.6% in experiment [1]; 93.1% in experiment [2]; 100% in experiment [3]; 52.7% in experiment [4]; 97.5% in experiment [5]; 106% in experiment [6]. In addition, the figures for the growth in experiment [7], in experiment [8] and in experiment [9] were 101%, 102% and 95.9%, respectively.

In the case of `COP(=O)(OC)C(C)(C)CC(=O)CC(C#N)(C#N)C(C#N)C#N`, the growth is 95.5% in experiment [1]; 87.8% in experiment [2]; 105% in [3]; 116% in experiment [4]; 101% in experiment [5]; 110% in experiment [6]. Moreover, the growth in experiment [7] is 114%; in experiment [8], 104%; in experiment [9], 98.4%.

Take `CCN(CC)CCNC(=O)c1cn2ncnc(Oc3ccc(NC(=O)Nc4ccc(Cl)c(C(F)(F)F)c4)c(F)c3)c2c1C`: the growth in [1] is -32.3% (active); in experiment [2], -16.6% (active); in experiment [3] it was 45.4%; in experiment [4] it was 6.15% (active); in experiment [5] it was 82%; in experiment [6], -36.6% (active). Further, the growth is -3.03% (active) in experiment [7], -7.92% (active) in experiment [8] and 56.8% in experiment [9].

Take `CCCC(O)Cn1ncc(C(=O)OCC)c1NC(=O)NCc1ccccc1F` (stereo unspecified): the growth is 93.5% in experiment [1]; 67.4% in experiment [2]; 89.9% in experiment [3]; 108% in experiment [10]; 87.1% in experiment [4]; 102% in experiment [5]. Further, the growth in experiment [7] is 91.1%; in [8] it was 102%; in experiment [9], 92.6%.

With `O=C1c2ccc3c4ccc5c6c(ccc(c7ccc(c2c37)C(=O)N1CCC[P+](c1ccccc1)(c1ccccc1)c1ccccc1)c64)C(=O)N(CCC[P+](c1ccccc1)(c1ccccc1)c1ccccc1)C5=O`, the growth is 35.9% in experiment [1]; 50.4% in [3]; 74.1% in experiment [10]; 75.9% in experiment [4]; 91.7% in experiment [5]; 29.6% in experiment [6]. For the same molecule, the results for the growth in [7], in [8] and in experiment [9] were 37.4%, 81.2% and 97.2%, respectively.

With `Cc1noc(C)c1C(=O)OCc1coc2ccccc2c1=O`, the growth in experiment [1] is 45.3%; in experiment [3], 91.8%; in experiment [10] it was 71.6%; in experiment [4], 62.8%; in experiment [5], 109%; in experiment [6] it was 82.6%. Further, the figures for the growth in experiment [7], in experiment [8] and in experiment [9] were 44.9%, 78.3% and 90.7%, respectively.

`COc1ccc(-c2nc(/C=C3\SC(=NCc4ccccc4)NC3=O)c3ccccn23)cc1`: the growth in experiment [1] was 3.32% (active); in experiment [3], -24.6% (active); in [10], -15% (active); in experiment [4] it was -71.9% (active); in experiment [5], -46.7% (active); in [6], -44.7% (active). For the same molecule, the growth in [7] was -88.5% (active); in experiment [8], -35.3% (active).

Regarding `COC1C[C@H](O[C@@H]2C[C@H](O[C@@H]3C[C@H](O[C@@H]4C(=O)c5c(cc6cc(O[C@H]7C[C@@H](O[C@H]8C[C@@H](O)[C@H](O)C(C)O8)[C@H](O)C(C)O7)c(C)c(O)c6c5O)C[C@H]4C(OC)C(=O)[C@@H](O)[C@@H](C)O)OC(C)[C@H]3O)OC(C)[C@@H]2O)OC(C)[C@@H]1O` (stereo partly specified), the growth was 10.2% in experiment [1]; 2.54% (active) in [3]; 14.2% in [10]; 12.1% in [4]; 16.6% in [5]; 9.46% (active) in [6]. For the same molecule, the growth in [7] was 3.14% (active); in experiment [8], 7.26% (active); in [9] it was 82.4%.

Consider `COc1ccc(/C=N/NC(=O)CCN2c3ccccc3Sc3ccccc32)cc1`, for which the growth in experiment [1] was 33.8%; in experiment [3], 99.3%; in experiment [10] it was 86.3%; in experiment [4], 89.6%; in experiment [5], 97.1%; in experiment [6] it was 66.3%. Further, the growth in experiment [7] was 76.4%; in experiment [8], 85.9%.
